Assay results from PubChem BioAssay AID796 (Columbia University Molecular Screening Center, 2007).
In all, about 94,000 compounds went through this assay and about 410 (0.44%) were called active. Many of the other results were omitted from the sample, so actives are more common in it than they were. Values without a mark were called inactive.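 The calls were made as follows: active = inhibition above about 30% together with a positive call from visual inspection of the well image (limit read from the data); inconclusive = inhibition above a set limit but visual check negative; inactive = inhibition not above a set limit, visual check negative.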

assay: inhibitors of IL-1B driven NFkB p65 nuclear import, primary screen, imaging, HUVEC, IL-1B stimulus, high-content imaging (AID 796); details: HUVEC IL-1B NFkB p65 nuclear translocation imaging; at 2 µM; active compounds read high;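 also: nuclear over cytoplasmic p65 intensity ratio measured by imaging; 0% = IL-1B stimulated DMSO wells and 100% = unstimulated DMSO wells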

Row | SMILES | inhibition
1 | N/C(=N\OC(=O)c1cc(-c2ccccc2)nc2ccccc12)c1ccncc1 | 8%
2 | Cc1ccc(C(=O)c2c(NC(=O)c3ccncc3)sc3c2CCCC3)cc1 | 2.2%
3 | Cc1nc(C)c(C(=O)N(c2ccc(C)c(C)c2)C(C(=O)NCc2ccco2)c2ccccc2)s1 (configuration not stated) | -3.5%
4 | CC1=NN(Cc2ccccc2)C(=O)/C1=C/c1ccc(N(C)C)cc1 | -0.4%
5 | CC(C)n1c(-c2cccs2)nc2ccccc21 | -4.4%
6 | Cn1cnc([N+](=O)[O-])c1Sc1ccccc1 | 7%
7 | CN(C)/C=C(\C#N)C(=O)c1cccnc1Oc1cccc(F)c1 | -5.1%
8 | Cc1ccc(S(=O)(=O)c2c(COC(=O)c3cccc(Cl)c3)c(-c3ccccc3)nn2C)cc1 | -7.8%
9 | Cc1cc(C)cc(N(C(C)C(=O)Nc2c(C)n(C)n(-c3ccccc3)c2=O)S(C)(=O)=O)c1 (configuration not stated) | 47.4% (active)
10 | Cc1nc(N2CCOCC2)nc2c1CCCC2 | 1.7%
11 | CSc1ccccc1-c1nnc(-c2ccc(Cl)cc2)o1 | -15.4%
12 | O=C(CSc1nc(C2CC2)nc2ccccc12)Nc1ccc2c(c1)OCCO2 | 4.6%
13 | Fc1ccc(CNc2nc3ccccc3n3nnnc23)cc1 | -20.9%
14 | Cn1c(C(=O)OC(C(=O)NC2CCCCC2)c2ccccn2)cc2sccc21 (configuration not stated) | -1.9%
15 | O=S(=O)(c1ccc(Br)cc1)n1ccc2ccccc21 | 5.3%
16 | CC(C)(CNCC(O)c1ccccc1)N1CCOCC1 (configuration not stated) | -8.1%
17 | O=C(Nc1ccc(-n2ccnc2P(=O)(O)c2ccccc2)cc1)c1ccccc1Br | -9.1%
18 | Nc1ccccc1SCc1cc([N+](=O)[O-])cc2c1OCOC2 | -1.6%
19 | Cc1ccc(-c2csc(N(Cc3ccco3)C(=O)c3cccs3)n2)cc1 | 0.8%
20 | CC(C)C(NS(=O)(=O)c1cccs1)C(=O)Nc1nc(C(C)(C)C)cs1 (configuration not stated) | 1.6%
21 | CCc1ccccc1NC(=O)CSc1nnc([C@@H](NC(=O)OC(C)(C)C)C(C)CC)o1 (some centres not stated) | -19.4%
22 | Cc1nc2c(-c3ccc(F)cc3)c(C)nn2c(C)c1CCC(=O)NCc1ccco1 | 8.1%
23 | COC(=O)c1c(CCl)noc1C(=O)NC(C)C | -0.8%
24 | Cc1[nH]c(=O)c(C(=O)/C=C/c2ccccc2)c2c1CCCC2 | -9.9%
25 | O=C(/C=C/c1ccco1)Nc1ccc(Oc2ccccc2)cc1 | -2.7%
26 | Cc1noc(C)c1CSCC(=O)Nc1nc2ccc(Oc3ccccc3)cc2s1 | -3.4%
27 | Cc1ccc(NC(=S)Nc2ncccc2C)c(C)c1 | 8.4%
